Inconclusive results are not listed. Active and inactive are the calls of the source. The call rests on the fitted dose curve; in most records, active means well fitted activation curve with a large enough effect; inconclusive means small, poorly fitted or top-dose-only effect; inactive means flat fitted curve, though single readings scatter.
test: Cellular Toxicity (caspase-3) Jurkat (AID 655); conditions: Jurkat caspase-3 activation, luminescence; caspase-3 activation: at 92.2 µM (top of the series), DMSO = 0%, tamoxifen = 100%;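 further: cells exposed to compound for 16 h at 37 °C before reading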
Description: NIH Chemical Genomics Center [NCGC]
NIH Molecular Libraries Screening Centers Network [MLSCN]
National Institutes of Environmental Health Sciences [NIEHS]
National Toxicology Program [NTP]
We have developed a 1536-well cell-based assay for quantitative high throughput screening (qHTS) against a number of cell lines to determine in vitro caspase 3/7 of small molecules. This particular assay uses the Jurkat cell line which is derived from human T cell leukemia.
NCGC Assay Protocol Summary:
The Caspase-Glo 3/7 assay (Promega) is a homogeneous method to measure caspase-3 and caspase-7 activities in cultured cells. The quantitation of caspase 3/7 activity is based on the cleavage of a peptide-aminoluciferin substrate. After caspase cleaves the substrate the free aminoluciferin is liberated and serves as the substrate of luciferase, which generates the light. The luminescent signal is proportional to amount of caspase 3/7 activity present.
Using the Caspase-Glo 3/7 assay, the amount of caspase 3/7 activity was measured in the Jurkat cell line with complete culture medium following compound treatment for 16 hours. The assay was performed in opaque white 1536-well plates. In the screen, tamoxifen and doxorubicin were used as positive controls. Library compounds were measured for their ability to cause the activation of caspase 3/7 in the cell line, as reflected by an increase in luminescence signal, in a concentration-dependent manner. Data were normalized to the controls for basal activity (DMSO only) and 100% stimulation (100 uM tamoxifen). AC50 values were determined from concentration-response data modeled with the standard Hill equation.
qHTS protocol for caspase 3/7 assay in Jurkat cells
[Step] [Parameter] [Value] [Description]
1. Reagent; 5 uL; 5000 Jurkat cells/well
3. Controls; 23 nL; Tamoxifen 0.23 uM to 100 uM & Doxorubicin 7.0 pM to 100 uM
4. Time; 16 hr; 37 °C incubation
5. Reagent; 5 uL; Caspase-Glo 3/7 reagent
6. Time; 20 min; Room Temperature
7. Detection; Luminescence; Viewlux plate reader
Keywords: caspase 3/7, apoptosis, Jurkat cell line, luminescence, NTPHTS, NTPHTS_NCGC, NIEHS, EPA, DSSTox, MLSMR, MLSCN, NIH Roadmap, qHTS, NCGC

Row | Compound | caspase-3 activation
1 | COC(=O)Nc1nc2ccccc2[nH]1 | 10.9% (inactive)
2 | CC(C)(C)C(O)(CCc1ccc(Cl)cc1)Cn1cncn1 (stereo not given) | 2.58% (inactive)
3 | CCCCCOC(=O)c1ccccc1C(=O)OCCCCC | 0.132% (inactive)
4 | C1CC2OC2CC1C1CO1 (stereo not given) | -1.28% (inactive)
5 | Cc1cccc(C)c1N | -0.00153% (inactive)
6 | CC(Cl)CCl (stereo not given) | 0.191% (inactive)
7 | c1ccc(OCC2CO2)cc1 (stereo not given) | 1.63% (inactive)
8 | CC(C)[C@]12CC(=O)[C@H](C)[C@H]1C2 | 0.322% (inactive)
9 | Oc1cc(Cl)ccc1Cl | 1.27% (inactive)
10 | C=CCBr | -0.133% (inactive)
11 | Nc1ccc(Cc2ccc(N)c(Cl)c2)cc1Cl | 25.3% (inactive)
12 | C[N+](=O)[O-] | 0.536% (inactive)
13 | O=C(O)C(Br)Br | 6.46% (inactive)
14 | Cc1ccc(N)c(C)c1 | 1.21% (inactive)
15 | CCCCCCCCCCCCCl | 1.16% (inactive)
16 | O=C(O)C(Cl)Br (stereo not given) | -0.427% (inactive)
17 | CCCN(CCC)c1c([N+](=O)[O-])cc(C(F)(F)F)cc1[N+](=O)[O-] | 2.21% (inactive)
18 | Nn1cnnc1 | 0.14% (inactive)
19 | CC(C)Br | 0.12% (inactive)
20 | CCCCOCC1CO1 (stereo not given) | -0.958% (inactive)

Row | Compound | caspase-3 activation
21 | S=c1[nH]c2ccccc2[nH]1 | -0.402% (inactive)
22 | Clc1cc(Cl)c(Cl)c(Cl)c1 | 0.108% (inactive)
23 | CC(C)CC(C)N (stereo not given) | 1.95% (inactive)
24 | Cc1ccc([N+](=O)[O-])cc1 | -0.655% (inactive)
25 | O=Cc1ccc2c(c1)OCO2 | -0.168% (inactive)
26 | O=S(=O)(Cl)c1ccccc1 | 0.656% (inactive)
27 | ClCCBr | 0.239% (inactive)
28 | N#CCBr | 0.425% (inactive)
29 | CCOC(=O)C1OC1(C)c1ccccc1 (stereo not given) | -2.16% (inactive)
30 | CN(C)c1ccccc1 | 0.927% (inactive)
31 | COc1ccccc1N | 5.87% (inactive)
32 | Cc1ccccc1[N+](=O)[O-] | 0.646% (inactive)
33 | Cl/C=C/CCl | 1.51% (inactive)
34 | N#C/C=C/C#N | -8.24% (inactive)
35 | O=[N+]([O-])c1ccccc1-c1ccccc1 | 0.923% (inactive)
36 | c1ccc(C2CO2)cc1 (stereo not given) | 1.66% (inactive)
37 | BrCCc1ccccc1 | 1.89% (inactive)
38 | N#CCc1ccccc1 | -0.89% (inactive)
39 | C=CCCl | 0.433% (inactive)
40 | Nc1ccc2ccccc2c1 | 1.77% (inactive)

— PubChem BioAssay (NCATS)
